From the supplement of paper PMC4466140

Biological target: AgAbp1
Experiment: SPOT peptide array binding signal intensity (averaged, normalized) (arbitrary units (background-subtracted, floor 0; scale differs between SH3 domains)); higher = stronger binding of the SH3 domain to the peptide
How it was run: (§1)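 Four yeast species supplied the SH3 domains, which were expressed as GST fusions in E. coli BL21(DE3) and purified on glutathione Sepharose. Incubation with cellulose membranes carrying synthetic 15-mer peptides, cysteines exchanged for serines, ran overnight at 4°C at 10 μg/ml in TBS-based blocking buffer. Binding signal is reported as normalized, background-subtracted spot intensity averaged over replicates, in arbitrary units not shared between domains.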

Binder | SPOT peptide array binding signal intensity
MSPLGAPPPPPHKDH | ≤ 0

Biological target: AgBbc1
Experiment: as above
How it was run: as §1

Binder | SPOT peptide array binding signal intensity
MSPLGAPPPPPHKDH | ≤ 0

Biological target: AgBem1-D1
Experiment: as above
How it was run: as §1

Binder | SPOT peptide array binding signal intensity
MSPLGAPPPPPHKDH | ≤ 0

Biological target: AgBzz1-D1
Experiment: as above
How it was run: as §1

Binder | SPOT peptide array binding signal intensity
MSPLGAPPPPPHKDH | 6.5

Biological target: AgBzz1-D2
Experiment: as above
How it was run: as §1

Binder | SPOT peptide array binding signal intensity
MSPLGAPPPPPHKDH | 9

Biological target: AgCyk3
Experiment: as above
How it was run: as §1

Binder | SPOT peptide array binding signal intensity
MSPLGAPPPPPHKDH | 1

Biological target: AgFus1
Experiment: as above
How it was run: as §1

Binder | SPOT peptide array binding signal intensity
MSPLGAPPPPPHKDH | 1.5

Biological target: AgHof1
Experiment: as above
How it was run: as §1

Binder | SPOT peptide array binding signal intensity
MSPLGAPPPPPHKDH | ≤ 0

Biological target: AgHse1
Experiment: as above
How it was run: as §1

Binder | SPOT peptide array binding signal intensity
MSPLGAPPPPPHKDH | 23

Biological target: AgLsb1
Experiment: as above
How it was run: as §1

Binder | SPOT peptide array binding signal intensity
MSPLGAPPPPPHKDH | ≤ 0

Biological target: AgLsb4
Experiment: as above
How it was run: as §1

Binder | SPOT peptide array binding signal intensity
MSPLGAPPPPPHKDH | ≤ 0

Biological target: AgMyo5
Experiment: as above
How it was run: as §1

Binder | SPOT peptide array binding signal intensity
MSPLGAPPPPPHKDH | 449

Biological target: AgNbp2
Experiment: as above
How it was run: as §1

Binder | SPOT peptide array binding signal intensity
MSPLGAPPPPPHKDH | 5

Biological target: AgRvs167
Experiment: as above
How it was run: as §1

Binder | SPOT peptide array binding signal intensity
MSPLGAPPPPPHKDH | 1

Biological target: AgSho1
Experiment: as above
How it was run: as §1

Binder | SPOT peptide array binding signal intensity
MSPLGAPPPPPHKDH | 4

Biological target: AgSla1-D1-D2
Experiment: as above
How it was run: as §1

Binder | SPOT peptide array binding signal intensity
MSPLGAPPPPPHKDH | 2

Biological target: AgSla1-D3
Experiment: as above
How it was run: as §1

Binder | SPOT peptide array binding signal intensity
MSPLGAPPPPPHKDH | ≤ 0

Biological target: CaAbp1-D1
Experiment: as above
How it was run: as §1

Binder | SPOT peptide array binding signal intensity
MSPLGAPPPPPHKDH | ≤ 0

Biological target: CaAbp1-D2
Experiment: as above
How it was run: as §1

Binder | SPOT peptide array binding signal intensity
MSPLGAPPPPPHKDH | ≤ 0

Biological target: CaBbc1
Experiment: as above
How it was run: as §1

Binder | SPOT peptide array binding signal intensity
MSPLGAPPPPPHKDH | 0.5

Biological target: CaBem1-D1
Experiment: as above
How it was run: as §1

Binder | SPOT peptide array binding signal intensity
MSPLGAPPPPPHKDH | ≤ 0

Biological target: CaBzz1-D1
Experiment: as above
How it was run: as §1

Binder | SPOT peptide array binding signal intensity
MSPLGAPPPPPHKDH | 10

Biological target: CaBzz1-D2
Experiment: as above
How it was run: as §1

Binder | SPOT peptide array binding signal intensity
MSPLGAPPPPPHKDH | 3.25

Biological target: CaCyk3
Experiment: as above
How it was run: as §1

Binder | SPOT peptide array binding signal intensity
MSPLGAPPPPPHKDH | ≤ 0

Biological target: CaFus1
Experiment: as above
How it was run: as §1

Binder | SPOT peptide array binding signal intensity
MSPLGAPPPPPHKDH | 42

Biological target: CaHof1
Experiment: as above
How it was run: as §1

Binder | SPOT peptide array binding signal intensity
MSPLGAPPPPPHKDH | 0.75

Biological target: CaHse1
Experiment: as above
How it was run: as §1

Binder | SPOT peptide array binding signal intensity
MSPLGAPPPPPHKDH | 5.75

Biological target: CaLsb1
Experiment: as above
How it was run: as §1

Binder | SPOT peptide array binding signal intensity
MSPLGAPPPPPHKDH | 0.75

Biological target: CaLsb4
Experiment: as above
How it was run: as §1

Binder | SPOT peptide array binding signal intensity
MSPLGAPPPPPHKDH | ≤ 0

Biological target: CaMyo5
Experiment: as above
How it was run: as §1

Binder | SPOT peptide array binding signal intensity
MSPLGAPPPPPHKDH | 46.5

Biological target: CaNbp2
Experiment: as above
How it was run: as §1

Binder | SPOT peptide array binding signal intensity
MSPLGAPPPPPHKDH | ≤ 0

Biological target: CaRvs167
Experiment: as above
How it was run: as §1

Binder | SPOT peptide array binding signal intensity
MSPLGAPPPPPHKDH | 0.833

Biological target: CaRvs167-3
Experiment: as above
How it was run: as §1

Binder | SPOT peptide array binding signal intensity
MSPLGAPPPPPHKDH | ≤ 0

Biological target: CaSho1
Experiment: as above
How it was run: as §1

Binder | SPOT peptide array binding signal intensity
MSPLGAPPPPPHKDH | ≤ 0

Biological target: CaSla1-D1-D2
Experiment: as above
How it was run: as §1

Binder | SPOT peptide array binding signal intensity
MSPLGAPPPPPHKDH | ≤ 0

Biological target: CaSla1-D3
Experiment: as above
How it was run: as §1

Binder | SPOT peptide array binding signal intensity
MSPLGAPPPPPHKDH | ≤ 0

Biological target: ScAbp1
Experiment: as above
How it was run: as §1

Binder | SPOT peptide array binding signal intensity
MSPLGAPPPPPHKDH | ≤ 0

Biological target: ScBbc1
Experiment: as above
How it was run: as §1

Binder | SPOT peptide array binding signal intensity
MSPLGAPPPPPHKDH | ≤ 0

Biological target: ScBem1-D1
Experiment: as above
How it was run: as §1

Binder | SPOT peptide array binding signal intensity
MSPLGAPPPPPHKDH | ≤ 0

Biological target: ScBzz1-D1
Experiment: as above
How it was run: as §1

Binder | SPOT peptide array binding signal intensity
MSPLGAPPPPPHKDH | 1.5

Biological target: ScBzz1-D2
Experiment: as above
How it was run: as §1

Binder | SPOT peptide array binding signal intensity
MSPLGAPPPPPHKDH | 1

Biological target: ScCyk3
Experiment: as above
How it was run: as §1

Binder | SPOT peptide array binding signal intensity
MSPLGAPPPPPHKDH | ≤ 0

Biological target: ScFus1
Experiment: as above
How it was run: as §1

Binder | SPOT peptide array binding signal intensity
MSPLGAPPPPPHKDH | ≤ 0

Biological target: ScHof1
Experiment: as above
How it was run: as §1

Binder | SPOT peptide array binding signal intensity
MSPLGAPPPPPHKDH | ≤ 0

Biological target: ScHse1
Experiment: as above
How it was run: as §1

Binder | SPOT peptide array binding signal intensity
MSPLGAPPPPPHKDH | ≤ 0

Biological target: ScLsb1
Experiment: as above
How it was run: as §1

Binder | SPOT peptide array binding signal intensity
MSPLGAPPPPPHKDH | ≤ 0

Biological target: ScLsb2
Experiment: as above
How it was run: as §1

Binder | SPOT peptide array binding signal intensity
MSPLGAPPPPPHKDH | ≤ 0

Biological target: ScLsb3
Experiment: as above
How it was run: as §1

Binder | SPOT peptide array binding signal intensity
MSPLGAPPPPPHKDH | ≤ 0

Biological target: ScLsb4
Experiment: as above
How it was run: as §1

Binder | SPOT peptide array binding signal intensity
MSPLGAPPPPPHKDH | ≤ 0

Biological target: ScMyo3
Experiment: as above
How it was run: as §1

Binder | SPOT peptide array binding signal intensity
MSPLGAPPPPPHKDH | 700

Biological target: ScMyo5
Experiment: as above
How it was run: as §1

Binder | SPOT peptide array binding signal intensity
MSPLGAPPPPPHKDH | 751

Biological target: ScNbp2
Experiment: as above
How it was run: as §1

Binder | SPOT peptide array binding signal intensity
MSPLGAPPPPPHKDH | ≤ 0

Biological target: ScPex13
Experiment: as above
How it was run: as §1

Binder | SPOT peptide array binding signal intensity
MSPLGAPPPPPHKDH | ≤ 0

Biological target: ScRvs167
Experiment: as above
How it was run: as §1

Binder | SPOT peptide array binding signal intensity
MSPLGAPPPPPHKDH | 2

Biological target: ScSho1
Experiment: as above
How it was run: as §1

Binder | SPOT peptide array binding signal intensity
MSPLGAPPPPPHKDH | ≤ 0

Biological target: ScSla1-D1-D2
Experiment: as above
How it was run: as §1

Binder | SPOT peptide array binding signal intensity
MSPLGAPPPPPHKDH | ≤ 0

Biological target: ScSla1-D3
Experiment: as above
How it was run: as §1

Binder | SPOT peptide array binding signal intensity
MSPLGAPPPPPHKDH | ≤ 0

Biological target: SpAbp1-D1
Experiment: as above
How it was run: as §1

Binder | SPOT peptide array binding signal intensity
MSPLGAPPPPPHKDH | ≤ 0

Biological target: SpBbc1
Experiment: as above
How it was run: as §1

Binder | SPOT peptide array binding signal intensity
MSPLGAPPPPPHKDH | ≤ 0

Biological target: SpBzz1-D1
Experiment: as above
How it was run: as §1

Binder | SPOT peptide array binding signal intensity
MSPLGAPPPPPHKDH | 324

Biological target: SpBzz1-D2
Experiment: as above
How it was run: as §1

Binder | SPOT peptide array binding signal intensity
MSPLGAPPPPPHKDH | ≤ 0

Biological target: SpCyk3
Experiment: as above
How it was run: as §1

Binder | SPOT peptide array binding signal intensity
MSPLGAPPPPPHKDH | ≤ 0

Biological target: SpHof1
Experiment: as above
How it was run: as §1

Binder | SPOT peptide array binding signal intensity
MSPLGAPPPPPHKDH | 1

Biological target: SpHof1-2
Experiment: as above
How it was run: as §1

Binder | SPOT peptide array binding signal intensity
MSPLGAPPPPPHKDH | ≤ 0

Biological target: SpHof1-3
Experiment: as above
How it was run: as §1

Binder | SPOT peptide array binding signal intensity
MSPLGAPPPPPHKDH | 0.5

Biological target: SpHse1
Experiment: as above
How it was run: as §1

Binder | SPOT peptide array binding signal intensity
MSPLGAPPPPPHKDH | ≤ 0

Biological target: SpLsb1
Experiment: as above
How it was run: as §1

Binder | SPOT peptide array binding signal intensity
MSPLGAPPPPPHKDH | ≤ 0

Biological target: SpLsb4
Experiment: as above
How it was run: as §1

Binder | SPOT peptide array binding signal intensity
MSPLGAPPPPPHKDH | ≤ 0

Biological target: SpMyo1
Experiment: as above
How it was run: as §1

Binder | SPOT peptide array binding signal intensity
MSPLGAPPPPPHKDH | 1060

Biological target: SpNbp2
Experiment: as above
How it was run: as §1

Binder | SPOT peptide array binding signal intensity
MSPLGAPPPPPHKDH | ≤ 0

Biological target: SpPex13
Experiment: as above
How it was run: as §1

Binder | SPOT peptide array binding signal intensity
MSPLGAPPPPPHKDH | ≤ 0

Biological target: SpRvs167
Experiment: as above
How it was run: as §1

Binder | SPOT peptide array binding signal intensity
MSPLGAPPPPPHKDH | 12.7

Biological target: SpSla1-D1-D2
Experiment: as above
How it was run: as §1

Binder | SPOT peptide array binding signal intensity
MSPLGAPPPPPHKDH | ≤ 0

Biological target: SpSla1-D3
Experiment: as above
How it was run: as §1

Binder | SPOT peptide array binding signal intensity
MSPLGAPPPPPHKDH | ≤ 0
